From PubChem BioAssay (EPA / NIEHS)
“And” between values parts separate entries of the source, which are not always exact repeats. Equal values may be shown once. Results filed as inconclusive are left out. The source made the active and inactive calls. How the source made its calls, unless noted: active means hit-call score of the fitted dose curve at least 0.9, where 1 is the maximum; inactive means score below 0.9.

Columns and labels:
[1] = APR_HepG2_CellLoss_1hr: Apredica 1-hour HepG2 Assay for Cell Loss (AID 2282668); conditions: high-content imaging;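 further: curves fitted both ways against DMSO so gain or loss of cells counts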
How it was run: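 Cell number comes from high-content imaging of Hoechst-labelled nuclei in fixed HepG2 cells. Cells were exposed for 1 h to ten concentrations from 0.39 to 200 uM in 0.5% DMSO. Gain or loss was fitted against DMSO controls.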

[2] = APR_HepG2_NuclearSize_1hr: Apredica 1-hour HepG2 Assay for Nuclear Size (AID 2282670); conditions: high-content imaging, actives raise or lower the signal
How it was run: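 Nuclear size measured by high-content imaging of Hoechst 33342 nuclear stain after formaldehyde fixation; human HepG2 line exposed 1 hr to compounds at 0.39–200 uM in 0.5% DMSO, with bidirectional curve fitting relative to DMSO.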

[3] = APR_HepG2_MitoticArrest_1hr: Apredica 1-hour HepG2 Assay for Mitotic Arrest (AID 2282672); conditions: high-content imaging, actives raise or lower the signal
How it was run: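 Ten-point concentration series (0.39 to 200 uM, duplicates, 0.5% v/v DMSO) applied to human HepG2 liver cells for 1 hr. High-content imaging of phospho-histone H3 and Hoechst-stained nuclei after fixation and permeabilization; DMSO-normalised bidirectional fit.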

[4] = APR_HepG2_P-H2AX_1hr: Apredica 1-hour HepG2 Assay for H2AX Phosphorylation (AID 2282673); conditions: high-content imaging, actives raise or lower the signal
How it was run: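 Phospho-H2A.x immunofluorescence (1:200, FITC secondary) plus Hoechst nuclear stain, quantified by high-content imaging in HepG2 after 1 hr compound exposure. Ten concentrations, 0.39 to 200 uM, in duplicate with 0.5% DMSO; fit both directions against DMSO.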

[5] = APR_HepG2_MitoMembPot_1hr: Apredica 1-hour HepG2 Assay for Mitochondrial Membrane Potential (AID 2282675); conditions: imaging, actives raise or lower the signal
How it was run: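 Mitochondrial membrane potential read as MitoTracker Red CMXRos intensity by automated imaging of fixed HepG2 cells. Dye at 250 nM for 30 min pre-fixation; compounds 0.39 to 200 uM for 1 hour, duplicate wells, 0.5% DMSO.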

[6] = APR_HepG2_NuclearSize_24hr: Apredica 24-hour HepG2 Assay for Nuclear Size (AID 2282907); conditions: high-content imaging, actives raise or lower the signal
How it was run: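 After fixation and permeabilization, 24-hr-treated HepG2 cells were stained with Hoechst 33342 and imaged on an ArrayScan (20x). Doses spanned 0.39–200 uM in duplicate. Nuclear diameter changes in either direction were fitted relative to 0.5% DMSO controls.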

[7] = APR_HepG2_CellLoss_24hr: Apredica 24-hour HepG2 Assay for Cell Loss (AID 2282908); conditions: high-content imaging;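 on AC50: fit in both directions so a hit may be cell loss or gain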
How it was run: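 Duplicate wells received compound at ten concentrations (0.39–200 uM; final DMSO 0.5% v/v). After fixation with formaldehyde, nuclei stained with Hoechst 33342 were imaged at 20x. Loss or gain of cell count was fitted relative to DMSO controls.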

[8] = APR_HepG2_MicrotubuleCSK_24hr: Apredica 24-hour HepG2 Assay for Microtubule CSK Stabilty (AID 2282909); conditions: HepG2 microtubule cytoskeleton imaging, actives raise or lower the signal
How it was run: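 Microtubule stability is scored from tubulin immunofluorescence in fixed HepG2 cells imaged at 20x. Cells receive ten compound concentrations up to 200 uM for 24 h; taxol and DMSO serve as positive and negative controls.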

[9] = APR_HepG2_MitoMembPot_24hr: Apredica 24-hour HepG2 Assay for Mitochondrial Membrane Potential (AID 2282911); conditions: imaging, actives raise or lower the signal
How it was run: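 HepG2 human liver cells were exposed 24 hr to compounds at 0.39–200 uM (final DMSO 0.5% v/v) in duplicate. MitoTracker Red CMXRos (250 nM, 30 min) was loaded before formaldehyde fixation; fluorescence was imaged by ArrayScan HCS and fitted bidirectionally versus DMSO.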

[10] = APR_HepG2_MitoMass_24hr: Apredica 24-hour HepG2 Assay for Mitochondrial Mass (AID 2282912); conditions: high-content imaging, actives raise or lower the signal
How it was run: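 Readout: fluorescence of MitoTracker Red CMXRos (250 nM, added 30 min pre-fixation) in fixed HepG2 cells imaged by HCS. Exposure lasted 24 hr at 0.39–200 uM; increases and decreases were both fitted relative to DMSO.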

[11] = APR_HepG2_CellCycleArrest_72hr: Apredica 72-hour HepG2 Assay for Cell Cycle Arrest (AID 2282914); conditions: high-content imaging, actives raise or lower the signal
How it was run: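 HepG2 cells were exposed to compounds at 0.39–200 uM (0.5% v/v DMSO final, duplicates) for 72 hr, fixed in 3.7% formaldehyde, permeabilized and stained with Hoechst 33342. Nuclear DNA content was quantified by high-content imaging; gain or loss of signal was fitted bidirectionally against DMSO.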

[12] = APR_HepG2_CellLoss_72hr: Apredica 72-hour HepG2 Assay for Cell Loss (AID 2282915); conditions: high-content imaging
How it was run: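 HepG2 cells were exposed for 72 hr to compounds at 0.39–200 uM (ten concentrations, duplicate) in 0.5% v/v final DMSO. Nuclei were stained with Hoechst 33342 after 3.7% formaldehyde fixation, imaged at 20x, and counted; fits bidirectional versus DMSO.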

[13] = ACEA_ER_80hr: ACEA Biosciences xCELLigence Real-Time Cell Analysis on Estrogen Receptor Agonism for Proliferation (AID 2282667; active means hit-call score of the fitted dose curve at least 0.9, where 1 is the maximum); conditions: T47D proliferation, impedance (xCELLigence), 80 h
How it was run: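 T47D human breast cells were seeded on electrode plates, monitored overnight, then exposed continuously to compounds in eight-point 1:4 dilutions from 100 uM (max 0.5% DMSO). Impedance-based growth was read at 80 h, fitted upward relative to DMSO.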

[14] = APR_HepG2_MitoMass_1hr: Apredica 1-hour HepG2 Assay for Mitochondrial Mass (AID 2282674); conditions: high-content imaging, actives raise or lower the signal
How it was run: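 Mitochondrial mass is taken from MitoTracker Red CMXRos (250 nM, 30 min, pre-fixation) fluorescence imaged at 20x in HepG2 cells. Exposure lasted 1 hr across ten concentrations, 0.39 to 200 uM, 0.5% DMSO; DMSO baseline, bidirectional fitting.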

[15] = APR_HepG2_CellCycleArrest_24hr: Apredica 24-hour HepG2 Assay for Cell Cycle Arrest (AID 2282905); conditions: imaging, actives raise or lower the signal;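 further: cell cycle arrest scored as ratio of 2N to 4N nuclear DNA content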
How it was run: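 Step one: dose HepG2 with test compounds, 0.39–200 uM, 0.5% DMSO, 24 hr. Step two: fix, permeabilize, stain nuclei with Hoechst 33342. Step three: image six fields per well at 20x, quantify DNA content, fit bidirectionally relative to DMSO.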

[16] = APR_HepG2_StressKinase_1hr: Apredica 1-hour HepG2 Assay for Stress Kinase (AID 2282906); conditions: HepG2 stress kinase (phospho-c-Jun) imaging, actives raise or lower the signal
How it was run: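 High-content imaging of phospho-c-Jun immunostaining (with Hoechst nuclear identification) after a 1 h exposure of HepG2 cells to 10 concentrations from 0.39 to 200 uM, final DMSO 0.5%. Fitted bidirectionally against DMSO.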

[17] = APR_HepG2_p53Act_24hr: Apredica 24-hour HepG2 Assay for p53 Activation (AID 2282913); conditions: high-content imaging, actives raise or lower the signal;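 further: p53 protein immunofluorescence averaged per cell in HepG2 with Hoechst nuclei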
How it was run: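 HepG2 cells exposed 24 hr to compounds at 0.39–200 uM (10 concentrations, duplicate), final DMSO 0.5% v/v. After formaldehyde fixation and Triton permeabilization, p53 was immunolabeled (sheep anti-p53, Cy5 secondary) with Hoechst 33342 nuclear counterstain, then imaged by high-content fluorescence microscopy.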

[18] = APR_HepG2_MitoticArrest_24hr: Apredica 24-hour HepG2 Assay for Mitotic Arrest (AID 2282910); conditions: high-content imaging, actives raise or lower the signal
How it was run: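 Treatment lasted 24 hr in the human HepG2 line at 0.39–200 uM, solvent held at 0.5% DMSO. Fixed cells were stained with Hoechst 33342 and anti-phospho-histone H3, imaged at 20x, and analysed by gain- or loss-of-signal fitting against DMSO.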

[19] = APR_HepG2_MicrotubuleCSK_1hr: Apredica 1-hour HepG2 Assay for Microtubule CSK Stabilty (AID 2282669); conditions: HepG2 microtubule cytoskeleton imaging, actives raise or lower the signal
How it was run: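 Alpha-tubulin immunofluorescence, imaged by automated high-content microscopy with Hoechst nuclear segmentation, measured cytoskeletal change after 1 h dosing of HepG2 at 0.39–200 uM in 0.5% DMSO. Activity fitted in both directions relative to DMSO.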

Measured: AC50

COc1nc(C)nc(NC(=O)NS(=O)(=O)c2ccccc2OCCCl)n1
inactive: [1] | [2] | [3] | [4] | [5] | [6] | [7] | [8] | [9] | [10] | [11] | [12]

C[C@]12CC[C@@H]3c4ccc(O)cc4C[C@@H](CCCCCCCCCS(=O)CCCC(F)(F)C(F)(F)F)[C@H]3[C@@H]1CC[C@@H]2O (some centres not stated)
active: [13] 6.15 µM and 9.53 µM
inactive: [6] | [7] | [8] | [9] | [10] | [11] | [12]

COC(=O)c1ccc(I)cc1S(=O)(=O)NC(=O)Nc1nc(C)nc(OC)n1
inactive: [1] | [2] | [3] | [4] | [14] | [5] | [15] | [16] | [6] | [7] | [8] | [9] | [10] | [17] | [11] | [12]

CC(=O)[C@H]1CC[C@H]2[C@@H]3CCC4=CC(=O)CC[C@]4(C)[C@H]3CC[C@]12C
active: [15] 169 µM | [7] 101 µM | [8] 104 µM | [18] 100 µM | [10] 106 µM | [17] 94.1 µM | [11] 165 µM | [12] 95.6 µM
inactive: [6] | [9]

S=C([S-])NCCNC(=S)[S-].[Mn+2]
inactive: [1] | [2] | [3] | [4] | [5] | [16] | [6] | [7] | [8] | [18] | [9] | [10]
active: [11] 82.9 µM | [12] 11.5 µM

CCCCCCC(C)OC(=O)COc1nc(F)c(Cl)c(N)c1Cl (configuration not stated)
active: [1] 113 µM | [4] 100 µM | [8] 116 µM
inactive: [2] | [3] | [5] | [16] | [6] | [7] | [18] | [9] | [10] | [11] | [12]

COC(=O)c1ccc(CNS(C)(=O)=O)cc1S(=O)(=O)NC(=O)Nc1nc(OC)cc(OC)n1
inactive: [1] | [2] | [3] | [4] | [5] | [6] | [7] | [8] | [18] | [9] | [10] | [11] | [12]

CCOC(=O)C(C)Oc1ccc(Oc2nc3ccc(Cl)cc3o2)cc1 (configuration not stated)
active: [12] 90.1 µM
inactive: [1] | [19] | [2] | [3] | [4] | [5] | [15] | [6] | [7] | [8] | [9] | [10] | [11]

CCNc1nc(N)nc(Cl)n1
inactive: [1] | [2] | [3] | [4] | [5] | [15] | [6] | [7] | [8] | [9] | [10] | [17] | [11] | [12]

CSC(=O)c1cccc2nnsc12
inactive: [1] | [2] | [3] | [4] | [5] | [15] | [6] | [7] | [8] | [9] | [10] | [11] | [12]

CCCCC(CC)COC(=O)c1ccccc1C(=O)O (configuration not stated)
inactive: [1] | [2] | [3] | [4] | [14] | [5] | [6] | [7] | [8] | [9] | [10] | [11] | [12]

CCC(O)=C1C(=O)CC(C(=O)O)CC1=O (configuration not stated)
inactive: [1] | [2] | [3] | [4] | [5] | [15] | [6] | [7] | [8] | [18] | [9] | [10] | [11] | [12]

CCOC(=O)c1ccc(O)cc1
active: [13] 11.4 µM [middle of 4 runs]
inactive: [6] | [7] | [8] | [9] | [10] | [11] | [12]

Oc1ccc(C(c2ccc(O)cc2)C(Cl)(Cl)Cl)cc1
active: [5] 87 µM | [7] 135 µM | [12] 33.4 µM
inactive: [1] | [19] | [2] | [3] | [4] | [6] | [8] | [9] | [10] | [11]

O=C(c1ccccc1)C1CCCCC1
inactive: [6] | [7] | [8] | [9] | [10] | [11] | [12]
active: [13] 9.92 µM and 6.21 µM and 50 µM

CCC(C)OC(=O)N1CCCCC1CCO (configuration not stated)
inactive: [1] | [2] | [3] | [4] | [5] | [6] | [7] | [8] | [18] | [9] | [10] | [11] | [12]
